From the supplement of paper PMC7380943 come the findings set out here.

In experiment [1] the test system is CLZ3 (HCA2 human fibroblast dual HR-NHEJ reporter). Put plainly: NHEJ repair efficiency (GFP+ cells) relative to control (log10 fold); higher = more non-homologous end joining. Particulars: 5 µM; doxycycline 0.5 ug/mL.
Experiment [2] shares this test system. The experiment in a line: HR repair efficiency (tdTomato+ cells) relative to control (log10 fold); higher = more homologous recombination. Particulars: 5 µM; doxycycline 0.5 ug/mL.
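Throughout, for HR repair efficiency (tdTomato+ cells) relative to control: compound given one day before doxycycline, which switches on I-SceI endonuclease expression to create double-strand breaks within the integrated reporter.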
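Throughout, for NHEJ repair efficiency (GFP+ cells) relative to control: compound given one day ahead of doxycycline, which switches on I-SceI endonuclease to cut the chromosomally integrated reporter and create DSBs.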

Consider `Cc1ccc(C(C)C)cc1` [p-Cymene], for which the “NHEJ repair efficiency (log10)” value in experiment [1] is 0.065. Besides, the “HR repair efficiency (log10)” value in experiment [2] was 0.196.
In the same order, the values of `C[C@@H]1O[C@@H](OC[C@H]2O[C@@H](Oc3cc(O)c4c(=O)cc(-c5ccc(O)cc5)oc4c3)[C@H](O[C@@H]3O[C@@H](C)[C@H](O)[C@@H](O)[C@H]3O)[C@@H](O)[C@@H]2O)[C@H](O)[C@H](O)[C@H]1O` [Ligustroflavone] are 0.105 and 0.0603.
In the case of `COc1cc2c(cc1OC)-c1cc3ccc4c(c3c[n+]1CC2)OCO4` [Epiberberine], the “NHEJ repair efficiency (log10)” value in experiment [1] was -0.03. For the same compound, the “HR repair efficiency (log10)” value in experiment [2] is 0.05.
As for `COc1cc2c(c(OC)c1OC)-c1c(cc3c(c1OC)OCO3)C[C@H](C)[C@@](C)(O)C2` [Schizandrol B], the “NHEJ repair efficiency (log10)” value in experiment [1] was -0.0319. In addition, the “HR repair efficiency (log10)” value in experiment [2] was -0.132.
Regarding `NC(=O)c1cccnc1` [Nicotinamide], the “NHEJ repair efficiency (log10)” value in experiment [1] came to 0.139. Also, the “HR repair efficiency (log10)” value in experiment [2] was 0.186.
Turning to `Oc1ccc2c(c1)OCO2` [Sesamol], the “NHEJ repair efficiency (log10)” value in experiment [1] stood at 0.111. Besides, the “HR repair efficiency (log10)” value in experiment [2] was 0.234.
In the same order, the values of `Cc1cc(O)c(C(=O)CCC(C)C)c(=O)o1` [Pogostone] are -0.0825 and -0.0091.
In the case of `COC(=O)c1ccc(O)cc1` [Methylparaben], in experiment [1], the “NHEJ repair efficiency (log10)” value is 0.0529. In addition, in experiment [2], the “HR repair efficiency (log10)” value was 0.0479.
Take `O=c1c2ccccc2nc2n1CCc1c-2[nH]c2ccccc12` [Rutecarpine]: the “NHEJ repair efficiency (log10)” value in experiment [1] is -0.038. For the same compound, the “HR repair efficiency (log10)” value in experiment [2] is -0.0255.
Regarding `C[C@@]12C[C@@]3(O)O[C@@H](O1)[C@]1(COC(=O)c4ccccc4)[C@@H]3C[C@]12O[C@@H]1O[C@H](COC(=O)c2ccccc2)[C@@H](O)[C@H](O)[C@H]1O` [Benzoylpaeoniflorin], the “NHEJ repair efficiency (log10)” value in experiment [1] is -0.0544. For the same compound, the “HR repair efficiency (log10)” value in experiment [2] is -0.0282.
In the same order, the values of `C[C@@H]1CC[C@@]2(NC1)O[C@H]1C[C@H]3[C@@H]4CC=C5C[C@@H](O[C@@H]6O[C@H](CO)[C@H](O)[C@H](O[C@@H]7O[C@H](CO)[C@@H](O)[C@H](O)[C@H]7O)[C@H]6O[C@@H]6O[C@@H](C)[C@H](O)[C@@H](O)[C@H]6O)CC[C@]5(C)[C@H]4CC[C@]3(C)[C@H]1[C@@H]2C` [Solasonine] are -0.000957 and 0.0163.
In the same order, the values of `O=C1C=C2C=C[C@@H](O)[C@H](O)[C@H]2O1` [Griffonilide] are 0.0786 and 0.00766.
On to `OC[C@H]1O[C@@H](Oc2cc(O)cc(/C=C/c3ccc(O)cc3)c2)[C@H](O)[C@@H](O)[C@@H]1O` [Polydatin], for which the “NHEJ repair efficiency (log10)” value in experiment [1] was 0.036. For the same compound, the “HR repair efficiency (log10)” value in experiment [2] was 0.288.
With `C[C@@H]1O[C@@H](OC[C@H]2O[C@@H](Oc3cc(O)c4c(c3)O[C@H](c3ccc(O)c(O)c3)CC4=O)[C@H](O)[C@@H](O)[C@@H]2O)[C@H](O)[C@H](O)[C@H]1O` [Eriocitrin], in experiment [1], the “NHEJ repair efficiency (log10)” value stood at 0.00276. For the same compound, the “HR repair efficiency (log10)” value in experiment [2] is -0.0151.
With `CC12CCC(CC1)C(C)(C)O2` [Eucalyptol], the “NHEJ repair efficiency (log10)” value in experiment [1] turned out to be 0.0692. Besides, in experiment [2], the “HR repair efficiency (log10)” value came to 0.0216.
